Assay results published in PubChem BioAssay (Tox21).
Results filed as inconclusive are left out. Calls of active or inactive are those of the source. Unless noted, calls come from the whole dose curve; as a rule, active = well fitted curve in the direction sought with a large enough effect in the repeat runs; inconclusive = weak or mixed curves; inactive = no such curve, though single readings can be large; an effect the other way counts as inactive or inconclusive.

Tests used:
[1] = qHTS assay to identify small molecule antagonists of the glucocorticoid receptor (GR) signaling pathway - cell viability counter screen (AID 720693); note: nearly all actives have a fitted effect of over 55% in size
[2] = qHTS assay for identifying genotoxic compounds that show differential cytotoxicity against isogenic chicken DT40 cell lines with known DNA damage response pathways - wild type cell line (AID 743012); note: nearly all actives have a fitted effect of over 60% in size; note: potency is the fitted concentration of half-maximal effect
Method in brief: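 CellTiter-Glo luminescence readout of viability in wild type DT40 cells after 40 h compound exposure at 37 C/5% CO2; 300 cells/well; reagent incubated 30 min at room temperature before reading.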

[3] = qHTS assay for identifying genotoxic compounds that show differential cytotoxicity against isogenic chicken DT40 cell lines with known DNA damage response pathways - Rad54/Ku70 mutant cell line (AID 743015); note: nearly all actives have a fitted effect of over 60% in size; note: potency is the fitted concentration of half-maximal effect
[4] = qHTS assay to identify small molecule antagonists of the androgen receptor (AR) signaling pathway - cell viability counter screen (AID 743033; note: nearly all actives have a fitted effect of over 45% in size)
[5] = qHTS assay to identify small molecule antagonists of the androgen receptor (AR) signaling pathway using the MDA cell line - cell viability counter screen (AID 743041; note: nearly all actives have a fitted effect of over 45% in size)
Method in brief: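 Using the breast carcinoma line MDA-kb2 AR-luc, test chemicals were co-incubated with R1881 for 16 h; CellTiter-Fluor reagent, added at 15.5 h, provided a fluorescence measure of live cells.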

[6] = molecular target: Androgen receptor (Homo sapiens) (UniProt P10275); test: qHTS assay to identify small molecule agonists of the androgen receptor (AR) signaling pathway (AID 743036; active = well fitted activation curve with a large enough effect in the signal ratio in the repeat runs, with a control signal flat, not every such curve was filed as active; the % refers to the signal ratio)
Method in brief: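 AR-UAS-bla HEK293 cells, plated 4 h before dosing, were treated with compound for 16 h at 37C. beta-Lactamase reporter read after 2 h with LiveBLAzer B/G FRET substrate at room temperature.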

[7] = molecular target: Androgen receptor (Homo sapiens) (UniProt P10275); test: qHTS assay to identify small molecule agonists of the androgen receptor (AR) signaling pathway using the MDA cell line (AID 743040; note: nearly all actives have a fitted effect of over 20% in size)
Method in brief: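 Stable MMTV-luciferase reporter in MDA-kb2 cells; note the promoter carries GR as well as AR response elements. 16 h compound treatment, 37C, 0% CO2; ONE-Glo luminescence endpoint.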

[8] = molecular target: Androgen receptor (Homo sapiens) (UniProt P10275); test: qHTS assay to identify small molecule antagonists of the androgen receptor (AR) signaling pathway using the MDA cell line (AID 743042; note: nearly all actives have a fitted effect of over 55% in size; note: potency is the fitted concentration of half-maximal effect)
Method in brief: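 Antagonist mode: compounds plus R1881 agonist added to MDA-kb2 AR-luc cells, incubated 16 h at 37C. Luciferase reporter luminescence quantified, with multiplexed CellTiter-Fluor readout for cell viability.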

[9] = qHTS assay for identifying genotoxic compounds that show differential cytotoxicity against isogenic chicken DT40 cell lines with known DNA damage response pathways - Rev3 mutant cell line (AID 743014); note: nearly all actives have a fitted effect of over 55% in size; note: potency is the fitted concentration of half-maximal effect
[10] = molecular target: Androgen receptor (Homo sapiens) (UniProt P10275); test: qHTS assay to identify small molecule antagonists of the androgen receptor (AR) signaling pathway (AID 743035; active = well fitted inhibition curve with a large enough effect in the signal ratio in the repeat runs, not every such curve was filed as active; the % refers to the signal ratio)
Method in brief: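 AR-bla HEK293 reporter cells; 4 h settle at 37C/5% CO2; compound + R1881 agonist, 16 h at 37C; LiveBLAzer B/G FRET substrate 2 h RT; fluorescence intensity read. qHTS format.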

Measured: Potency

Chain of Androgen receptor (Homo sapiens) (P10275 whole entry, looked up): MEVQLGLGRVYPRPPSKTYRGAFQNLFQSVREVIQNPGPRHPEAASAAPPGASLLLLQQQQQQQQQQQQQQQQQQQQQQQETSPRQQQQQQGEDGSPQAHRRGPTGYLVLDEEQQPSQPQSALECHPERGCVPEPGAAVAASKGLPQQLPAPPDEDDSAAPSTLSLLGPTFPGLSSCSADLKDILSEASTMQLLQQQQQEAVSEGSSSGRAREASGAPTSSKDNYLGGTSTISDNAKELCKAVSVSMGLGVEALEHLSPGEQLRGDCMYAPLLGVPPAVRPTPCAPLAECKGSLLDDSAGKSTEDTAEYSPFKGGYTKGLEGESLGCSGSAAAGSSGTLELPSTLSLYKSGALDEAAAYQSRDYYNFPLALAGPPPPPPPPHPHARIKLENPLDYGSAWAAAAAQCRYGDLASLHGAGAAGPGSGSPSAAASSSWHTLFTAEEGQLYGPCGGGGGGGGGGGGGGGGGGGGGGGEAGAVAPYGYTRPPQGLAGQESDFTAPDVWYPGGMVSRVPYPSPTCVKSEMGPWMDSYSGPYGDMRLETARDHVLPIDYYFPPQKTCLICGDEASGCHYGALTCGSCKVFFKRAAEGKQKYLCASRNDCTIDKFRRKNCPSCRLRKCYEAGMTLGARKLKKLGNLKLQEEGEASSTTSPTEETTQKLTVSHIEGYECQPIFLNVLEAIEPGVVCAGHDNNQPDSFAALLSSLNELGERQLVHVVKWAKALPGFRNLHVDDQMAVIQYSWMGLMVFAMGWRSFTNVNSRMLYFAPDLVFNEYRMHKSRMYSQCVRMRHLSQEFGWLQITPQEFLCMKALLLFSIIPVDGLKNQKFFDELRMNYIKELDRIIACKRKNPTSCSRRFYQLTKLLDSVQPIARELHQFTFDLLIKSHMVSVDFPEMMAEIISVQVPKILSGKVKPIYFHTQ

O=C1NCCN1
inactive: [1] | [2] | [3] | [4] | [5]

CCCCCCCCSCCO
not listed: [3] | [9] | [10]
inactive: all other assays above

C[C@@H]1C[C@H]2[C@@H]3CCC4=CC(=O)C=C[C@]4(C)[C@@]3(F)[C@@H](O)C[C@]2(C)[C@@]1(O)C(=O)CO
inactive: [1] | [4] | [5]
active: [9] 0.553 µM | [3] 55.3 µM

CCOC(=O)/C=C/C(=O)O
not listed: [3] | [5] | [9]
inactive: all other assays above

C(=C\c1ccccc1)/CN1CCN(C(c2ccccc2)c2ccccc2)CC1
inactive: [1] | [9]

NC(=O)Nc1ccc(Cl)cc1
inactive: [1] | [9] | [3] | [4] | [5]

C=CC(C)=CCC=C(C)C
inactive: [1] | [9] | [4] | [5]

CO/N=C1\CN(c2nc3c(cc2F)c(=O)c(C(=O)O)cn3C2CC2)CC1CN (stereo not drawn)
inactive: [1] | [9] | [4] | [5]

Cc1cnc(C)c(C)n1
inactive: [1] | [2] | [4]

C=CC(=O)NCOCC(C)C
inactive: [1] | [2] | [3] | [4] | [5]

CCOC(=O)[C@@H](C)Oc1ccc(Oc2nc3ccc(Cl)cc3o2)cc1
inactive: [1] | [4] | [7] | [5] | [8]
active: [2] 68.6 µM | [3] 61.1 µM

NCC1CCCC(CN)C1 (stereo not drawn)
not listed: [2]
inactive: all other assays above

C[C@@H]1C[C@H]2[C@@H]3CCC4=CC(=O)C=C[C@]4(C)[C@@]3(F)[C@@H](O)C[C@]2(C)[C@H]1C(=O)CO
inactive: [1] | [4] | [5]
active: [2] 13.3 µM | [3] 26.6 µM

O=[N+]([O-])c1cccc(S(=O)(=O)NCCNS(=O)(=O)c2cccc([N+](=O)[O-])c2)c1
inactive: [1] | [2] | [3] | [7] | [5] | [8]

Cc1ccc(S)cc1
inactive: [1] | [5]
active: [2] 61.1 µM

OCCSc1ccccc1
inactive: [1] | [2] | [3] | [4] | [5]

N#C/C(=C1\SCC(c2ccccc2Cl)S1)n1ccnc1 (stereo not drawn)
active: [9] 26.6 µM | [3] 29.8 µM
not listed: [2] | [7]
inactive: all other assays above

CCC(C(=O)OCCOCCN(CC)CC)c1ccccc1 (stereo not drawn)
inactive: [1] | [5]
active: [9] 10.6 µM | [3] 21.1 µM

CCC(C)(O)CCC=C(C)C (stereo not drawn)
inactive: [1] | [2] | [3] | [5]

CCC(Cc1ccccc1)(C(=O)c1ccc(N2CCOCC2)cc1)N(C)C (stereo not drawn)
inactive: [5]
active: [2] 7.7 µM | [9] 4.33 µM | [3] 9.69 µM

CCCOC(=O)c1ccc(N)cc1
active: [3] 23.7 µM
not listed: [1] | [9] | [10]
inactive: all other assays above

Cc1ccc(Nc2nccc(N(C)c3ccc4c(C)n(C)nc4c3)n2)cc1S(N)(=O)=O
active: [2] 9.44 µM | [9] 11.9 µM | [3] 10.6 µM | [8] 11.9 µM
inactive: [4] | [7]

CCCCC/C(=C\c1ccccc1)CO
inactive: [1] | [5]

CCOC(=N)CC(=O)OCC
inactive: [2] | [3] | [5]

CN1CCN(CCCN2c3ccccc3Sc3ccc(S(=O)(=O)N(C)C)cc32)CC1
inactive: [1] | [9] | [5]
